Screening results (PubChem)
hcDAF12 agonist: H. contortus DAF-12 activation, primary screen. actives 1.4% (n = 370,000). activation, % at 6.8 µM. HEK293 hcDAF-12 lit1-tk-luc reporter, luminescence; 0% DMSO, 100% Δ7-dafachronic acid;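 active means activation above the mean of all tested compounds plus 3 SD, cut at about 5.5% in these data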
DAX1 inh-1: inhibitors of DAX1 repression of SF-1 activated StAR promoter. actives 1.1% (n = 370,000). AID 652010. inhibition, % at 6.8 µM. HEK293T StAR-luciferase reporter, SF-1/DAX-1 repression relief;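 active means inhibition above the mean over all tested compounds plus 3 SD, cut at about 3.6% in these data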;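 further: higher inhibition means more luminescence from relief of DAX-1 repression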
hgDAF-12 ag: activates the H. glycines DAF-12 receptor ligand-binding domain; HEK293 GAL4-hgDAF12 UAS-luciferase reporter, agonist luminescence; normalized to butyrate control; activation, % at 6.8 µM; actives 1.8% (n = 370,000); AID 687014;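 active means activation above a cutoff set at the mean of all screened compounds plus 3 SD, cut at about 10% in these data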
ssDAF12 agonist: activates DAF-12 receptor from parasite S. stercoralis; HEK293 ssDAF-12/GRIP1 lit1-tk-luc reporter, luminescence; % of 3 µM dafachronic acid response; activation, % at 6.8 µM; AID 652126; actives 1% (n = 370,000);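 active means activation above the mean over all tested compounds plus 3 SD, cut at about 0.9% in these data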
SMARCA2 activ: increases SMARCA2 function in MMTV reporter cells; MG213 cells, MMTV-luciferase reporter, dexamethasone, overnight; actives 1% (n = 370,000); activation, % at 9.1 µM; in the data active means activation above about 7.8%
DAX1 inh-2: inhibitors of human orphan nuclear receptor DAX1 (NR0B1) | P51843 | HEK293 Gal4-DAX1 luciferase reporter, luminescence | inhibition, % at 6.75 µM | actives 0.99% (n = 340,000);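 active means inhibition above the mean over all tested compounds plus 3 SD, cut at about 4.2% in these data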;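 further: inhibition shows as a rise in luminescence from relieved DAX1 repression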
Target sequence (P51843 207-470 limits assumed): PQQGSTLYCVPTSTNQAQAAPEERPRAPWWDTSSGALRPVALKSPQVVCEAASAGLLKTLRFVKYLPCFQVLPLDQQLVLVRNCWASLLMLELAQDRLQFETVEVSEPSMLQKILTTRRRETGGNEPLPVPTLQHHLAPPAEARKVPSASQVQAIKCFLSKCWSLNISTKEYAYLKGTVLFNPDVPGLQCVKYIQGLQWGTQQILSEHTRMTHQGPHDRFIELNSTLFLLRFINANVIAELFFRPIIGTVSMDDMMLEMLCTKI
Of the large screens only hits and unclear results are named; the others gave an inactive call. Only some compounds are listed: those with a hit (about 4.8% of all), similar ones and a draw of the others.

CC(C)C[C@@H]1COc2cccc(N3CCC[C@H]3CO)c2S(=O)(=O)N1	DAX1 inh-1 3.6 (no result: DAX1 inh-2)
c1ccc(-c2nnc(-c3ccccc3)nn2)cc1	ssDAF12 agonist 1.0 (no result: DAX1 inh-2)
NC(=O)C(=O)N/N=C/c1c[nH]c2ccc(Br)cc12	DAX1 inh-2 4.5
O=C(CC(=O)Nc1ccccc1)Nc1ccccc1	DAX1 inh-2 4.3
COc1ccc2cc3cc(C(=O)Nc4cc(OC)c(OC)c(OC)c4)oc3nc2c1	none
O=c1[nH]c(-c2ccco2)nc2sc3c(c12)CCCC3	hgDAF-12 ag 13
Cc1ccc(-c2ccc(CCC(=O)O)o2)cc1	ssDAF12 agonist 2.6
CCOc1ccc(N(CC(=O)NCc2ccccc2C)S(C)(=O)=O)cc1	DAX1 inh-2 4.3
O=C1C(=O)N(c2ccccc2)C(c2ccccc2[N+](=O)[O-])/C1=C(\O)c1ccccc1 (stereo not drawn)	ssDAF12 agonist 1.6
CCc1c(C)sc(NC(=O)c2ccco2)c1C#N	none
Cc1[nH]c2ccccc2c1CC(=O)Nc1ccc(Nc2ccncc2)cc1	ssDAF12 agonist 2.1 (no result: DAX1 inh-2)
O=C(CSc1nnc(CCCN2C(=O)c3cccc4cccc(c34)C2=O)n1-c1ccccc1)N1CCCCC1	SMARCA2 activ 8.1
CCc1cccc(Nc2cc(C)nc3nc(C)nn23)c1	DAX1 inh-2 4.3
O=C(Nc1ccc(-c2cnco2)cc1)c1ccc(F)cc1F	none
COC(=O)c1cc(-c2ccc(OC)cc2)n[nH]1	hgDAF-12 ag 10.6
CN(CCC1CCOCC1)C(=O)C1CCC(=O)N(CCc2ccccc2)C1 (stereo not drawn)	none
CC(=O)Nc1ccc(C(=O)Nc2ccc3c(c2)OCCO3)cc1	none
CC(C)CN1CN2Cc3ccccc3C2CS1(=O)=O (stereo not drawn)	none (no result: DAX1 inh-2)
C[C@@H]1[C@H]2CCCC[C@H]2CN(C(=O)OC(C)(C)C)[C@@H]1c1cn(Cc2ccccc2)c2ccc(F)cc12	none
COc1ccc(NC(=O)c2ccco2)cn1	none
COc1ccc(C(N)=S)cc1	DAX1 inh-2 4.3
CCc1nnc(NC(=O)CSc2nnc3c(n2)[nH]c2ccccc23)s1	ssDAF12 agonist 1.8
CCCCNC(=O)C1=C(N)C(C(=O)Nc2ccc(C)c(S(=O)(=O)N3CCCCC3)c2)SC1=Nc1ccc(C)cc1C (stereo not drawn)	none
CCOC(=O)c1ccc(-n2c(C)nc3ccc(Br)cc3c2=O)cc1	ssDAF12 agonist 2.7
Cc1ccc(C)c(OCC(=O)Nc2cccc(C(=O)O)c2)c1C	none
Nc1ccc2nc(-c3ccc(-c4nc5ccc(N)cc5[nH]4)cc3)[nH]c2c1	none (no result: DAX1 inh-2)
COc1cccc(-c2nc(NCc3cccnc3)c3ccccc3n2)c1O	hcDAF12 agonist 5.9
O=C(NCc1ccco1)C(=O)NCC1OCCN1S(=O)(=O)c1cc(F)ccc1F (stereo not drawn)	none
Cc1ccc(C)c(NC(=O)CCN2CCN(CCO)CC2)c1	none
Cc1ccc(C(=O)N/N=c2\sc3ccccc3n2C)cc1	none
Cc1ccccc1OCCOc1cccc(/C=N/NC(=O)Cc2nnc(N)s2)c1	hgDAF-12 ag 12.3
CC(=O)c1csc(Nc2ccccc2Cl)n1	DAX1 inh-2 8.7
CCc1cc(-c2nnn(CCC3COCCO3)c2CC)cc(CC)c1-c1cn(CCc2c[nH]c3ccccc23)nn1 (stereo not drawn)	none
Clc1ccc(Br)c(-c2nc3ccccc3[nH]2)c1	none
CCN(CC)C(=O)CSc1nnc(-c2c[nH]c3ccccc23)o1	none
CC(C)NC(=O)c1cc2ccccc2o1	DAX1 inh-2 5.1
COc1cc(Cl)ccc1OCc1cc(C(=O)N(C)CCc2cnn(C)c2)no1	hcDAF12 agonist 6.1, hgDAF-12 ag 12
O=S(=O)(c1ccc(Cl)cc1)n1nnc2ccccc21	none
CC(=NNC(=O)c1ccncc1)c1ccccc1Cl	none
O=S1(=O)c2ccc(Br)cc2OC[C@@H](c2ccccc2)N1Cc1cn(Cc2ccccc2)nn1	none (no result: DAX1 inh-2)
CC(C)(C)NC(=O)CN(CCN1CCOCC1)C(=O)CNS(=O)(=O)c1ccccc1	none
O=C(Nc1nc(-c2cccs2)cs1)c1ccc([N+](=O)[O-])o1	ssDAF12 agonist 2.0
Cn1c(=O)c2[nH]c(N3CCN(c4ccccc4)CC3)nc2n(C)c1=O	none
O=C1NC(c2cccc3ccccc23)Nc2ccccc21 (stereo not drawn)	none
Cc1cc(C)n2c(SCC(=O)Nc3cc(S(=O)(=O)N(C)C)ccc3C)nnc2n1	none
Cc1cc(NC(=O)COC(=O)COc2ccc(Cl)c(C)c2)no1	none
COc1ccc(CCNC(=O)Cc2ccccc2)cc1OC	DAX1 inh-2 5.6
CC1(C)CC(=O)C(CC(=O)NC2CCCc3ccccc32)C(=O)C1 (stereo not drawn)	DAX1 inh-2 6.1
CCCCn1nnnc1NCc1ccc(C)cc1	none
CC(=O)Nc1ccc(NC(=O)CCCc2c[nH]c3ccccc23)cc1	DAX1 inh-2 5.0
O=C(Nc1ccc(-c2nc3ncccc3o2)cc1)c1ccco1	hgDAF-12 ag 11
COc1ccc(-c2nc3c(-c4ccc(F)cc4)cnn3cc2C)cc1F	none
CS(=O)(=O)c1ccc(Cl)c(NC(=O)Cc2c(F)cccc2Cl)c1	hcDAF12 agonist 5.6
O=C(COC(=O)CCc1c[nH]c2ccccc12)Nc1ccc([N+](=O)[O-])cc1	DAX1 inh-2 5.2
CC1(C)C=Cc2cc3ccc(=O)oc3cc2O1	DAX1 inh-2 6.7
O=C(Nc1cccc(F)c1)c1ccc2c(c1)OCCO2	hcDAF12 agonist 6.3, hgDAF-12 ag 13
COC(=O)[C@H](C)N(Cc1cn(Cc2ccccc2)nn1)S(=O)(=O)c1ccccc1Br	SMARCA2 activ 7.8 (no result: DAX1 inh-2)
O=C(O)c1ccc(-c2nc3ccccc3[nH]2)cc1	none
Cc1ccc(-c2ccc3nnc(SCC(N)=O)n3n2)cc1	DAX1 inh-2 7.0
COc1cc(/C=N/NC(N)=S)ccc1OCc1ccc(C)cc1	hgDAF-12 ag 11
CN(CCOc1ccccc1)CC(=O)Nc1cccc(Br)c1	none
FC(F)(F)c1ccccc1NC(=S)Nc1ccccc1	none
O=C(O)c1ccc(CNC(=O)c2ccc(C(F)(F)F)cc2)cc1	none
COc1ccc(NC(=O)c2ccc3ncsc3c2)cc1	ssDAF12 agonist 1.3
O=C(COc1ccc(Cl)cc1)Nc1cccc(-c2ccc(N3CCOCC3)nn2)c1	hgDAF-12 ag 12
O=C1/C(=C/N(C(=O)c2ccco2)c2ccc(Cl)cc2)Sc2ccccc21	none (no result: hcDAF12 agonist, DAX1 inh-1, hgDAF-12 ag, ssDAF12 agonist, SMARCA2 activ)
COc1ccc(C(=O)NCC(c2ccccc2)N2CCCC2)cc1S(=O)(=O)N1CCOCC1 (stereo not drawn)	none
N#Cc1c(SCC(=O)Nc2ccccc2)nsc1SCC(=O)Nc1ccccc1	ssDAF12 agonist 23.3
